Consider 40 compounds from the supplement of paper PMC13380429.

The structures appear in SMILES notation.

The subject of this test is Vero E6 infected with SARS-CoV-2. The experiment in a line: morphology score (similarity to uninfected cells); higher = more like uninfected cells. Particulars: 24 h.
On to `COc1ccc(COc2cc3oc(=O)c4cc(C(C)O)ccc4c3cc2OC)cc1` (stereo not given) [palomid-529] (10 µM), for which the morphology score amounted to 0.0689.

On to `O=C(Oc1cc(S(=O)(=O)c2ccccc2)ccc1[N+](=O)[O-])c1ccc(Cl)cc1` (10 µM), for which the morphology score was found to be 0.245. `CN1CCN(c2cccc3[nH]c(=O)oc23)CC1` [pardoprunox] (10 µM) returned a morphology score of -0.1.

Take `C=CC[C@]1(O)CC[C@H]2[C@@H]3CCC4=CC(=O)CCC4=C3C=C[C@@]21C` [altrenogest] (10 µM): the morphology score came to 0.0206. Next, `CNC(=N)NCCC[C@H](N)C(=O)O` [targinine] (10 µM): 0.0428; `NCCC[C@H](N)C(=O)O` [ornithine] (10 µM): 0.101; `CN(C)[C@@H]1C(O)=C(C(N)=O)C(=O)[C@@]2(O)C(O)=C3C(=O)c4c(O)cccc4[C@@](C)(O)[C@H]3C[C@@H]12` [tetracycline] (10 µM): 0.157.

`Nc1c2ccccc2nc2ccccc12` [9-aminoacridine] (0.833333 µM) displayed a morphology score of 0.102. For `Cc1ccc(C)c([C@H](O)CNC(C)C)c1` [benzenemethanol,-2,5-dimethyl-[[(1-methylethyl)amino]methyl]] (10 µM), the morphology score was found to be 0.0583. Take `C#C[C@]1(O)CC[C@H]2[C@@H]3CCC4=CC(=O)CC[C@@H]4[C@H]3C(=C)C[C@@]21CC` [etonogestrel] (10 µM): the morphology score was 0.249. On to `COc1ccc(C2CNC(=O)C2)cc1OC1CCCC1` (stereo not given) [rolipram] (10 µM), for which the morphology score was 0.39.

`Cc1ncc(CO)c(/C=N/NC(=O)c2ccncc2)c1O` [pyridoxal-isonicotinoyl-hydrazone] (10 µM): the morphology score is -0.0797.

The compound `CCCN1CCCC[C@H]1C(=O)Nc1c(C)cccc1C` [ropivacaine] (10 µM) yielded a morphology score of 0.0192. In the case of `C[C@H]1O[C@@H](n2cc(F)c(=O)[nH]c2=O)[C@H](O)[C@@H]1O` [doxifluridine] (10 µM), the morphology score is 0.32. In turn, `Cn1c(COc2ccc(CC3SC(=O)NC3=O)cc2)nc2ccccc2c1=O` (stereo not given) [balaglitazone] (10 µM) gave a morphology score of -0.114. Regarding `O=C(c1ccc(Cl)cc1)N(Cc1ccccc1)C1CCCCC1` (10 µM), the morphology score is -0.00245.

In turn, `N#CCNC(=O)c1ccc(-c2ccnc(Nc3ccc(N4CCOCC4)cc3)n2)cc1` (0.833333 µM) displayed a morphology score of 0.412. Under `CCN1CCN(c2cc3c(cc2F)c(=O)c(C(=O)O)cn3C2CC2)CC1` [enrofloxacin] (10 µM) stands 0.0599; under `CCn1c(N)c(C(=O)NC)c(=O)c2ccc(C#C[C@@](C)(O)COC)nc21` (10 µM), 0.464; under `COc1cccc(Nc2c(C(N)=O)cnc3c(C)cc(S(=O)(=O)c4cccc(C(=O)N(C)C)c4)cc23)c1` (10 µM), 0.345. Next, `CC(=O)O[C@]1(C(C)=O)CC[C@H]2[C@@H]3CCC4=CC(=O)CC[C@]4(C)[C@H]3CC[C@@]21C` [hydroxyprogesterone-acetate] (10 µM): 0.0136. `NC(=O)c1cccnc1` [nicotinamide] (10 µM) registered a morphology score of 0.026.

In turn, `Cn1ccc2cc(NC(=O)Nc3cccnc3)ccc21` (10 µM) gave a morphology score of -0.0432. For the compound `Nc1nc(N)nc(NC2CC2)n1` [cyromazine] (10 µM), the morphology score stood at 0.128.

Take `O=C(O)c1cn(C2CC2)c2cc(N3CCNCC3)c(F)cc2c1=O` [ciprofloxacin] (10 µM): the morphology score was 0.046. `CNc1ncnc2c1ncn2[C@@H]1O[C@H](CO)[C@@H](O)[C@H]1O` [N6-methyladenosine] (10 µM) had a morphology score of -0.0577. `NC(=O)c1cccc2cn(-c3ccc([C@@H]4CCCNC4)cc3)nc12` [niraparib] (0.833333 µM) came in with a morphology score of 0.0643. On to `COc1cc2c(cc1OC)-c1cc3nc4ccccc4nc3n1C(C)(C)C2` (10 µM), for which the morphology score came to 0.134. Consider `S=C(NCCc1ccccn1)Nc1ccc(Br)cn1` [trovirdine] (10 µM), for which the morphology score was found to be 0.00939. Next, `BrC1C(Br)C(Br)C(Br)C(Br)C1Br` (stereo not given) [1,2,3,4,5,6-hexabromocyclohexane] (10 µM): 0.416. The compound `O=C(C1CC1)N1CC[C@@H](Cc2n[nH]c(=O)n2-c2ccc(-c3ccc4occc4c3)cc2)C1` (10 µM) had a morphology score of 0.269. In the case of `O=C(CN1CCNCC1)NC1CCCCC1` [esaprazole] (10 µM), the morphology score is 0.0266. Next, `c1cnc(N2CCN(Cc3ccc4c(c3)OCO4)CC2)nc1` [piribedil] (10 µM): 0.0979; `CN1CCN(c2ccc(Nc3ncc4cc(C#N)c(=O)n(C5CCCC5)c4n3)cc2)CC1` (0.833333 µM): 0.153. For `CCC(Cc1c(I)cc(I)c(N)c1I)C(=O)O` (stereo not given) [iopanic-acid] (10 µM), the morphology score was -0.136. In turn, `Nc1cccc2c1C(=O)N(C1CCC(=O)NC1=O)C2=O` (stereo not given) [pomalidomide] (10 µM) showed a morphology score of -0.074. Under `C[C@]1(COc2ccc(N3CCC(Oc4ccc(OC(F)(F)F)cc4)CC3)cc2)Cn2cc([N+](=O)[O-])nc2O1` [delamanid] (10 µM) stands -0.0971. With `CCOC1O[C@H]([C@@H](COCc2ccccc2)OCc2ccccc2)[C@H](OCc2ccccc2)[C@H]1O` (stereo not given in full) [tribenoside] (10 µM), the morphology score was -0.0493. As to `CCC[C@@]1(CCc2ccccc2)CC(O)=C([C@H](CC)c2cccc(NS(=O)(=O)c3ccc(C(F)(F)F)cn3)c2)C(=O)O1` [tipranavir] (10 µM), the morphology score worked out at 0.183. In turn, `C[C@H]1N=C(N(C)C)N=C(N)N1` [imeglimin] (10 µM) showed a morphology score of 0.0246.
